In ChEMBL document CHEMBL4808148, “HDAC6 screening dataset using tau-based substrate in an enzymatic assay yields selective inhibitors and activators” (2021):
Among all 5,600 compounds or so, about 390 (7%) showed an effect of 50% or more. The list comes from a sample in which strong results are over-represented; it also holds similar structures and randomly drawn compounds.

Molecular target: T1, Protein deacetylase HDAC6 (Homo sapiens) (UniProt Q9UBN7)
T1 sequence (whole entry): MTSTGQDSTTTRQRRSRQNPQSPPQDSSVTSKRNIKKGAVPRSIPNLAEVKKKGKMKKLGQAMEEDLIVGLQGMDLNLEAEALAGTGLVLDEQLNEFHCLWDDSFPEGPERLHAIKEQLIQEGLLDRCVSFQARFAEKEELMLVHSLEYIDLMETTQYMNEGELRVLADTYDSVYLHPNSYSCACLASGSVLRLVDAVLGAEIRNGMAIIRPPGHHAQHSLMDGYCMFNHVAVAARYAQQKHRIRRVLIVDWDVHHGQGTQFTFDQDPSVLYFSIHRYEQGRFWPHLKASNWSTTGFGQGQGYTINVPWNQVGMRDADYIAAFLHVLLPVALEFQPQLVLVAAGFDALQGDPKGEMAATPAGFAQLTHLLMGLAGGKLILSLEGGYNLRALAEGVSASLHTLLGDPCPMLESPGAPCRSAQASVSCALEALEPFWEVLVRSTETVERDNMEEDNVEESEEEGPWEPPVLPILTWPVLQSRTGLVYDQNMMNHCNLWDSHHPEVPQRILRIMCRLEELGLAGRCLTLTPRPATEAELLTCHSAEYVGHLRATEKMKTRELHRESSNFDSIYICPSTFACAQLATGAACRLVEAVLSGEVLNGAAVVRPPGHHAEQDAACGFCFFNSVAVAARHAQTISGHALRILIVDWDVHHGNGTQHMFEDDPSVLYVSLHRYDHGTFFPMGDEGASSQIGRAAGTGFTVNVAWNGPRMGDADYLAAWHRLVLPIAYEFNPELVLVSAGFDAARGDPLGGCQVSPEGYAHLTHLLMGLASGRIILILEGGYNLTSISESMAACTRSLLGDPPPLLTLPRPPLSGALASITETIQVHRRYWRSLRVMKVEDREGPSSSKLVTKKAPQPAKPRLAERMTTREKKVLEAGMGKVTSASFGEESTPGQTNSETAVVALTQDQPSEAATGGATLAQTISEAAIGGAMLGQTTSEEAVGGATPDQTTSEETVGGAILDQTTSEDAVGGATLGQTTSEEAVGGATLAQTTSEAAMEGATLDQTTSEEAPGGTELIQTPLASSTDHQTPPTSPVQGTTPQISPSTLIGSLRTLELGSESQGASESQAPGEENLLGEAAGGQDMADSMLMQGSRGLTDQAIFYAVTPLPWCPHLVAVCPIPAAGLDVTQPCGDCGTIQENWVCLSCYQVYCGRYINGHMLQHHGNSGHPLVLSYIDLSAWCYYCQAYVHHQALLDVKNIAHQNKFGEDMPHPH
Conditions: at 10 µM

Structure (SMILES)	inhibition [%]
N[C@@]1(C(=O)O)CS(=O)(=O)[C@H]2[C@H](C(=O)O)[C@H]21	9.11
O=C(O)c1cc2ccccc2s1	36
COc1ccccc1CC(=N)N1C[C@@H]2C(=O)CCC(c3ccccc3)(c3ccccc3)[C@@H]2C1	5.85
O=C1Nc2ccccc2/C1=C1/Nc2ccccc2/C1=N\O	100
COc1cc2c(cc1OCCCN1CCCC1)N=C(N)C21CCC1	-4.1
Cc1ccc(/C(=C\CN2CCCC2)c2cccc(/C=C/C(=O)O)n2)cc1	-6.81
O=C1CC2(CCCC2)CC(=O)N1CCNCC1COc2ccccc2O1 (stereo unspecified)	5.51
CCc1nc2ccc(Cl)cn2c1C(=O)NCc1ccc(N2CCC(c3ccc(OC(F)(F)F)cc3)CC2)cc1	6.99
COc1c(Nc2ccc(S(C)(=O)=O)nc2C)ncnc1OC1CCN(C(=O)OC(C)C)CC1	42.5
Cc1sc(N)c(C(=O)c2cccc(C(F)(F)F)c2)c1C	17.1
c1ccc(CNCc2ccc(CN3CCCNCCNCCCNCC3)cc2)nc1	-1.23
CS(=O)(=O)c1ccc(-c2cc(Br)sc2-c2ccc(F)cc2)cc1	-5.78
O=c1n(CC2CO2)c(=O)n(CC2CO2)c(=O)n1CC1CO1 (stereo unspecified)	21.5
O=C(O)c1ccccn1	12.2
[O-][S+](c1ccccc1)c1ccc2nnnn2n1 (stereo unspecified)	-5.95
CCOC(=O)c1ccc(N2NC(=O)/C(=C/c3ccc([N+](=O)[O-])o3)C2=O)cc1	66.9
CN1CCN(C2=Cc3ccccc3Oc3ccc(Cl)cc32)CC1	2.47
COc1ccccc1S(=O)(=O)Nc1ccc2c(c1)CN(C)C(=O)N2	-9.44
CCCOc1ccc(Br)cc1-c1cc(-c2ccc(Cl)cc2)[nH]c1-c1ccncc1	4.47
O=[N+]([O-])c1c(Nc2cc(F)cc(Cl)c2)ccc2nonc12	22.6
C=CC1=C(C)c2cc3[nH]c(cc4nc(cc5[nH]c(cc1n2)c(C)c5CCC(=O)O)C(CCC(=O)O)=C4C)c(C)c3C=C	21.1
O=C1C(O)=C(O)C(=O)C(O)=C1O	1.19
Cc1ccc(C(=O)Nc2ccc(CN3CCN(C)CC3)c(C(F)(F)F)c2)cc1C#Cc1cnc2cccnn12	32.8
C[C@@H]1CN(Cc2ncccn2)C[C@H]1c1nc2c(cnn2C2CCOCC2)c(=O)[nH]1	-2.24
CN1CCN(C(=O)c2nc3ccc(Cl)cc3[nH]2)CC1	16.2
CC1=NN(c2ccccc2)C(=O)C1	-9.97

Structure (SMILES)	inhibition [%]
COc1cc(CCc2cc(NC(=O)c3ccc(N4C[C@@H](C)N[C@@H](C)C4)cc3)n[nH]2)cc(OC)c1	2.96
Nc1nc(=O)c2c([nH]1)NC[C@H](CNc1ccc(C(=O)N[C@@H](CCC(=O)O)C(=O)O)cc1)N2C=O	3.47
NC1(c2ccc(-c3nc4ccn5c(=O)[nH]nc5c4cc3-c3ccccc3)cc2)CCC1	12.5
Cc1c(F)cc(C(=O)NC2CC2)cc1-c1ccc(C(=O)NCC(C)(C)C)cn1	-6.14
CCN(CC)CCOC(=O)C1(c2ccccc2)CCCC1	12.3
O=C(NC1CC1)c1cc(-c2cccs2)on1	75.4
CC(C)Nc1cccnc1N1CCN(C(=O)c2cc3cc(NS(C)(=O)=O)ccc3[nH]2)CC1	51.2
O=c1[nH]c(=O)n([C@H]2C[C@H](O)[C@@H](CO)O2)cc1F	12.7
O=c1oc2cc(O)ccc2s1	15.3
COc1cc(/C=C/c2ccc(O)cc2)cc(OC)c1	99
O=C(Nc1cccc2c(=O)cc(-c3nnn[nH]3)oc12)c1ccc(OCCCCc2ccccc2)cc1	9.45
Cc1cc(C)c2nc(-c3ccccn3)cc(C(=O)Nc3ccc(S(=O)(=O)Nc4onc(C)c4C)cc3)c2c1	-6.66
COc1ccc(C(=O)c2ccc(C)cc2)c(O)c1	50.7
O=C(NO)c1ccc2[nH]c(=O)c(CCCc3ccccc3)nc2c1	99.2
Oc1ccnc2cc(Cl)ccc12	28.9
COc1ccc(Cl)cc1NC(=O)Nc1cc(C)nc2ccccc12	16.6
CCCCOC(=O)c1ccc(N)cc1	44.5
O[C@H]1[C@H](O)[C@@H](O)[C@H](O)[C@@H](O)[C@H]1O	22.8
Nc1nc(N)c2nc(-c3cccc(O)c3)cnc2n1	88.7
Cc1csc(S(=O)(=O)N(CC(C)C)c2cc3c(cc2OCc2ccc(C(=O)O)cc2)CCC3)n1	1.78
O=C(/C=C/c1ccccc1)NCCO	81.5
CSc1cc2c(cc1C(F)(F)F)N(C(=O)Nc1cccnc1)CC2	19.3
Cc1c(Cn2c(C)nc3c(C(=O)O)cc(N4CCOCC4)cc32)cccc1C(F)(F)F	13.4
CCCc1c(OCCCCc2nnn[nH]2)ccc(C(C)=O)c1O	4.66
CCOC(=O)COc1ccc2c(c1)C[C@@H](NC[C@H](O)c1cccc(Cl)c1)CC2	16.8
